Measured values as given in PubChem BioAssay (EPA / NIEHS).
Results filed as inconclusive are left out. Calls of active or inactive are those of the source. How the source made its calls: active means hit-call score of the fitted dose curve at least 0.9, where 1 is the maximum; inconclusive means response in the unintended direction; inactive means score below 0.9.

read-out: Cytochrome P450 2C19 (Homo sapiens) (UniProt P33261); test: CLD_CYP2C19_24hr: CellzDirect (CLD) Gene Expression Assay for xenobiotic metabolism (CYP2C19) at 24 hours (AID 2283687)
Experimental: CLD_24hr is a cell-based, multiplexed-readout assay that uses hepatocyte, a human liver primary cell, with measurements taken at 24 hours after chemical dosing in a 96-well plate.CLD_CYP2C19_24hr is one of 16 assay component(s) measured or calculated from the CLD_24hr assay. It is designed to make measurements of mRNA induction, a form of inducible reporter, as detected with chemiluminescence signals by Quantitative Nuclease Protection Assay (qNPA) technology.Data from the assay component CLD_CYP2C19_24hr was analyzed at the endpoint, CLD_CYP2C19_24hr, in the positive analysis fitting direction relative to DMSO as the negative control and baseline of activity. Using a type of inducible reporter, gain-of-signal activity can be used to understand changes in the reporter gene as they relate to the gene CYP2C19. Furthermore, this assay endpoint can be referred to as a primary readout. To generalize the intended target to other relatable targets, this assay endpoint is annotated to the cyp intended target family, where subfamily is xenobiotic metabolism.
Human hepatocyte cultures were treated daily for two consecutive days with fresh dosing solutions containing appropriate concentrations of the 320 ToxCast chemicals (chemical identities were blinded to CellzDirect and other ToxCast collaborators), vehicle control (0.2% DMSO), and positive control inducers as summarized in Table 1. Due to the large number of treatment groups and chemicals examined, the ToxCast chemicals were divided into two groups (spanning two independent cultures of hepatocytes from separate donor preparations (Hu778: ToxCast plates 1 and 2; Hu776: ToxCast plates 3 and 4). Each preparation of human hepatocyte cultures was treated with respective vehicle control, medium only control, set of six positive controls/reference chemicals for the five hepatic receptor pathways, and a subset of eight of the ToxCast chemicals (indoxacarb, pyrithiobac-sodium, norflurazon, cyhalofop-butyl, methomyl, thiram, acetochlor, and propiconazole). These replicate data, coupled with internal replicates designed within the blinded ToxCast chemical library, provided additional data to evaluate interindividual differences between hepatocyte preparations and their potential impact on chemical profiles.Cell morphology and integrity were evaluated using phase-contrast microscopy as an indicator of hepatocyte cell health (Tyson & Green, 1987). Cultures for each treatment group (i.e., media, vehicle [0.2% DMSO], positive control inducers [multiple concentrations], and the ToxCast chemicals [multiple concentrations]) were observed and cell morphology was assessed relative to vehicle control cultures at each harvest time point (0, 6, 24, or 48 h). […] Images were evaluated at the conclusion of the study to assess changes in cell integrity and account for the effects of chemical exposure on uncharacteristic changes in concentration-dependent gene expression profiles. The results from these determinations of apparent cytotoxicity were annotated (yes/no) alongside the corresponding qNPA data for reference.At the conclusion of each treatment period, hepatocyte cultures (96-well) were washed with 1 volume of HBSS, lysed by addition of 25 ul ArrayPlate lysis buffer (HTG, Tucson, AZ), and 70 ul/well of Denaturation Oil, denatured by incubation at 95C for 10 min, and frozen at approximately -70C until analysis by nuclease protection assay (qNPA) (Roberts et al., 2007). For qNPA analysis, cell lysates were thawed at 50C for approximately 30 min, qNPA probes were added, and samples were incubated at 95C for 10 min to begin the detection process by denaturing the target RNA, dissociating the duplexes and secondary structure hybridization. At the conclusion of the hybridization period, S1 nuclease reagent was added to each sample to digest all nonprotected nucleotides at 50C for 60-90 min. […]

Sequence of Cytochrome P450 2C19 (Homo sapiens) (P33261 whole entry, looked up): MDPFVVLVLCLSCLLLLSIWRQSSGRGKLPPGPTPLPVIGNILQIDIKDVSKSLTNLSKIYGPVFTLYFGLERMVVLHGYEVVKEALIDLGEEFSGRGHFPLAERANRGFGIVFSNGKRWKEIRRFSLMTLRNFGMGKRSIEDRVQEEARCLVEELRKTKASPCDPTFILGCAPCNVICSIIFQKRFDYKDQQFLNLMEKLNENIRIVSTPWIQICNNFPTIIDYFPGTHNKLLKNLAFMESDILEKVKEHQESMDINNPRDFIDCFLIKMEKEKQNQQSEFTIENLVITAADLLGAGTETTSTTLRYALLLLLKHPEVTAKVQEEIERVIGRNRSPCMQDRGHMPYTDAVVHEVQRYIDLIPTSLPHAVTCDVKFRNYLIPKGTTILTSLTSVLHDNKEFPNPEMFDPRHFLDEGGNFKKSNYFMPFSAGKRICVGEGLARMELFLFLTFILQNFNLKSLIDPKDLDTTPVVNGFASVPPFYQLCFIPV

**Q.** Which outcome does the source give for CCOP(=O)(SC(C)CC)N1CCSC1=O (stereo not given) here?
**A.** The outcome was “inactive”.

**Q.** CCCCOC(=O)[C@@H](C)Oc1ccc(Oc2ccc(C#N)cc2F)cc1 was tested. Which outcome did it give?
**A.** The outcome was “inactive”.

**Q.** How did the outcome turn out when CCOP(=S)(Oc1cnc(C(C)(C)C)nc1)OC(C)C (stereo not given) was run?
**A.** Its outcome is “inactive”.

**Q.** S=C1NCCN1 was tested. Which outcome did it give?
**A.** The outcome was “inactive”.

**Q.** How did the outcome turn out when CCC(CC)Nc1c([N+](=O)[O-])cc(C)c(C)c1[N+](=O)[O-] was run?
**A.** Its outcome is “inactive”.

**Q.** With CN(C)[C@@H]1C(=O)C(C(N)=O)=C(O)[C@@]2(O)C(=O)C3=C(O)c4c(O)cccc4[C@@](C)(O)[C@H]3[C@H](O)[C@@H]12 as the compound, how does the outcome read?
**A.** Its outcome is “inactive”.

**Q.** For CCOP(=S)(OCC)OC(Cl)C(Cl)(Cl)Cl (stereo not given), which outcome is on record?
**A.** Its outcome is “inactive”.

**Q.** With CSc1nnc(C(C)(C)C)c(=O)n1N as the compound, how does the outcome read?
**A.** Its outcome is “inactive”.

**Q.** Which outcome does the source give for Cc1ccn2nc(S(=O)(=O)Nc3c(F)cccc3F)nc2n1 here?
**A.** The outcome was “inactive”.

**Q.** With O=C(O)c1cc(Oc2ccc(C(F)(F)F)cc2Cl)ccc1[N+](=O)[O-] as the compound, how does the outcome read?
**A.** The outcome was “inactive”.

**Q.** How did the outcome turn out when CC1=NNC(=O)N(/N=C/c2cccnc2)C1 was run?
**A.** The outcome was “inactive”.

**Q.** For CCCSP(=O)(OCC)Oc1ccc(Br)cc1Cl (stereo not given), which outcome is on record?
**A.** The outcome was “inactive”.

**Q.** With CC(C)[C@H](C(=O)O[C@H](C#N)c1cccc(Oc2ccccc2)c1)c1ccc(Cl)cc1 as the compound, how does the outcome read?
**A.** The outcome was “inactive”.

**Q.** Which outcome does the source give for CCOC(=O)COc1cc(-c2nn(C)c(OC(F)F)c2Cl)c(F)cc1Cl here?
**A.** Its outcome is “inactive”.

**Q.** CCNc1nc(Cl)nc(NC(C)(C)C#N)n1 was tested. Which outcome did it give?
**A.** The outcome was “inactive”.

**Q.** COc1ccc(C(=CC(=O)N2CCOCC2)c2ccc(Cl)cc2)cc1OC was tested. Which outcome did it give?
**A.** Its outcome is “inactive”.

**Q.** CN(C)NC(=O)CCC(=O)O was tested. Which outcome did it give?
**A.** Its outcome is “inactive”.

**Q.** How did the outcome turn out when CN(C)C(=O)Nc1cccc(C(F)(F)F)c1 was run?
**A.** The outcome was “inactive”.

**Q.** How did the outcome turn out when CC(C)N(C(=O)SCC(Cl)=C(Cl)Cl)C(C)C was run?
**A.** The outcome was “inactive”.

**Q.** For COc1cccc(C(=O)NN(C(=O)c2cc(C)cc(C)c2)C(C)(C)C)c1C, which outcome is on record?
**A.** The outcome was “inactive”.

**Q.** How did the outcome turn out when CCCSP(=O)(OCC)SCCC was run?
**A.** Its outcome is “inactive”.

**Q.** How did the outcome turn out when CCOP(=S)(OCC)SCCSCC was run?
**A.** Its outcome is “inactive”.

**Q.** How did the outcome turn out when COc1cc(OC)nc(Sc2cccc(Cl)c2C(=O)O)n1 was run?
**A.** Its outcome is “inactive”.

**Q.** CCCCOC(=O)c1ccccc1C(=O)O was tested. Which outcome did it give?
**A.** The outcome was “inactive”.

**Q.** COP(=O)(OC)SCn1c(=O)oc2cc(Cl)cnc21 was tested. Which outcome did it give?
**A.** The outcome was “inactive”.

**Q.** CON=C(C(=O)OC)c1ccccc1CON=C(C)c1cccc(C(F)(F)F)c1 was tested. Which outcome did it give?
**A.** The outcome was “inactive”.

**Q.** How did the outcome turn out when CC1(C(=O)Nc2ccc(O)c(Cl)c2Cl)CCCCC1 was run?
**A.** Its outcome is “inactive”.

**Q.** For O=c1ccc(=O)[nH][nH]1, which outcome is on record?
**A.** Its outcome is “inactive”.

**Q.** For CCCCSP(=O)(SCCCC)SCCCC, which outcome is on record?
**A.** Its outcome is “inactive”.

**Q.** CC(C)=CC1C(C(=O)OCN2C(=O)C3=C(CCCC3)C2=O)C1(C)C (stereo not given) was tested. Which outcome did it give?
**A.** The outcome was “inactive”.

**Q.** Which outcome does the source give for CCOC(=O)CC(SP(=O)(OC)OC)C(=O)OCC (stereo not given) here?
**A.** Its outcome is “inactive”.

**Q.** With CC[C@H](C)[C@H]1O[C@]2(C=C[C@@H]1C)C[C@@H]1C[C@@H](C/C=C(\C)[C@@H](O[C@H]3C[C@H](OC)[C@@H](O[C@H]4C[C@H](OC)[C@@H](NC)[C@H](C)O4)[C@H](C)O3)[C@@H](C)/C=C/C=C3\CO[C@@H]4[C@H](O)C(C)=C[C@@H](C(=O)O1)[C@]34O)O2 as the compound, how does the outcome read?
**A.** Its outcome is “inactive”.

**Q.** For CC(C1CC1)C(O)(Cn1cncn1)c1ccc(Cl)cc1 (stereo not given), which outcome is on record?
**A.** Its outcome is “inactive”.

**Q.** For CCOP(=S)(OCC)Oc1cc(C)nc(C(C)C)n1, which outcome is on record?
**A.** Its outcome is “inactive”.

**Q.** For CSc1nc(NC(C)C)nc(NC(C)C)n1, which outcome is on record?
**A.** The outcome was “inactive”.

**Q.** Which outcome does the source give for CN1COCN(Cc2cnc(Cl)s2)C1=N[N+](=O)[O-] here?
**A.** Its outcome is “inactive”.

**Q.** For C=C(C)[C@H]1Cc2c(ccc3c2O[C@@H]2COc4cc(OC)c(OC)cc4[C@@H]2C3=O)O1, which outcome is on record?
**A.** The outcome was “inactive”.

**Q.** Which outcome does the source give for CNC(=O)ON=C(SC)C(=O)N(C)C here?
**A.** The outcome was “inactive”.

**Q.** How did the outcome turn out when CCOP(=S)(OCC)Oc1ccc2c(C)c(Cl)c(=O)oc2c1 was run?
**A.** The outcome was “inactive”.

**Q.** How did the outcome turn out when COP(=O)(OC)OC(Br)C(Cl)(Cl)Br (stereo not given) was run?
**A.** The outcome was “inactive”.
